According to publication PMC7826789 (International Journal of Molecular Sciences, 2021):

Columns and labels:
Conditions in all cases: Compound Concentration (nM):1000
ROCK2 = system: ROCK2
ROS1 = system: ROS1
[1] = system: RPS6KA4(Kin.Dom.1-N-terminal)
[2] = system: RPS6KA4(Kin.Dom.2-C-terminal)
[3] = system: RPS6KA5(Kin.Dom.1-N-terminal)
[4] = system: RPS6KA5(Kin.Dom.2-C-terminal)
[5] = system: T1, RSK1(Kin.Dom.1-N-terminal)
T1 construct: gene RPS6KA1

[6] = system: T2, RSK1(Kin.Dom.2-C-terminal)
T2 construct: gene RPS6KA1

[7] = system: T3, RSK2(Kin.Dom.1-N-terminal)
T3 construct: gene RPS6KA3

[8] = system: T4, RSK2(Kin.Dom.2-C-terminal)
T4 construct: gene RPS6KA3

[9] = system: T5, RSK3(Kin.Dom.1-N-terminal)
T5 construct: gene RPS6KA2

[10] = system: T6, RSK3(Kin.Dom.2-C-terminal)
T6 construct: gene RPS6KA2

[11] = system: T7, RSK4(Kin.Dom.1-N-terminal)
T7 construct: gene RPS6KA6

[12] = system: T8, RSK4(Kin.Dom.2-C-terminal)
T8 construct: gene RPS6KA6

S6K1 = system: T9, S6K1
T9 construct: gene RPS6KB1

SBK1 = system: SBK1
SGK2 = system: SGK2
SGK3 = system: SGK3
SGK = system: T10, SGK
T10 construct: gene SGK1

SIK2 = system: SIK2
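Also: KINOMEscan scanMAX binding as percent activity remaining versus control; lower means stronger binding.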

| SMILES | Percent Control (ROCK2) | Percent Control (ROS1) | Percent Control [1] | Percent Control [2] | Percent Control [3] | Percent Control [4] | Percent Control [5] | Percent Control [6] | Percent Control [7] | Percent Control [8] | Percent Control [9] | Percent Control [10] | Percent Control [11] | Percent Control [12] | Percent Control (S6K1) | Percent Control (SBK1) | Percent Control (SGK2) | Percent Control (SGK3) | Percent Control (SGK) | Percent Control (SIK2) |
| --- | --- | --- | --- | --- | --- | --- | --- | --- | --- | --- | --- | --- | --- | --- | --- | --- | --- | --- | --- | --- |
| COc1cc2ncn(-c3cc(O[C@H](C)c4ccccc4Cl)c(C(N)=O)s3)c2cc1OC [GSK237701A] | 83% | 92% | 92% | 68% | 100% | 72% | 96% | 87% | 50% | 77% | 100% | 90% | 45% | 94% | 68% | 83% | 87% | 75% | 90% | 65% |
| COc1cc(C)c(N(C)C(=O)CN(C)C)cc1Nc1nc(Nc2cccc(F)c2C(N)=O)c2cc[nH]c2n1 [GSK2219385] | 100% | 84% | 92% | 68% | 100% | 90% | 56% | 96% | 21% | 100% | 79% | 90% | 75% | 82% | 100% | 100% | 92% | 92% | 92% | 100% |
| Nc1ncnc2occ(-c3ccc(NC(=O)Nc4cc(C(F)(F)F)ccc4F)cc3)c12 [GW770249X] | 27% | 56% | 100% | 92% | 55% | 100% | 100% | 100% | 89% | 98% | 66% | 59% | 87% | 100% | 21% | 100% | 100% | 83% | 100% | 100% |
| COc1ccc2cc(-c3c(-c4ccncc4)nc(-c4ccc(S(C)(=O)=O)cc4C)n3C)ccc2c1 [SB-633825] | 80% | 69% | 100% | 91% | 95% | 51% | 82% | 97% | 62% | 70% | 98% | 100% | 60% | 83% | 66% | 78% | 59% | 73% | 94% | 100% |
| NS(=O)(=O)c1ccc(N/N=C2\C(=O)Nc3ccc(-c4cnco4)cc32)cc1 [GW276655] | 2.5% | 96% | 65% | 94% | 97% | 39% | 100% | 100% | 79% | 79% | 100% | 87% | 61% | 90% | 100% | 76% | 76% | 53% | 38% | 100% |
| Cl.c1ccc(Cc2nc3ccc(Nc4ncnc5ccccc45)cc3[nH]2)cc1 [GR269666A] | 98% | 76% | 100% | 100% | 100% | 100% | 100% | 100% | 100% | 97% | 100% | 100% | 100% | 98% | 100% | 100% | 100% | 81% | 100% | 82% |
| Cl.O=C(O[C@H]1CN[C@H](C#Cc2cc3ncnc(Nc4ccc5c(cnn5Cc5ccccc5)c4)c3s2)C1)N1CCOCC1 [GSK200398A] | 84% | 73% | 97% | 88% | 100% | 100% | 96% | 97% | 95% | 93% | 92% | 89% | 80% | 83% | 100% | 100% | 97% | 99% | 99% | 69% |
| NS(=O)(=O)c1ccc(Nc2ncc(-c3ccccc3)o2)cc1 [GW572399X] | 91% | 100% | 100% | 89% | 100% | 100% | 100% | 100% | 98% | 98% | 100% | 100% | 96% | 100% | 100% | 100% | 93% | 60% | 48% | 100% |
| CN1CCN(C(=O)c2ccc(NC(=O)Nc3ccc(N(C)c4ccnc(Nc5ccc(CS(C)(=O)=O)cc5)n4)cc3)cc2)CC1.Cl [GW830263A] | 1.5% | 57% | 82% | 74% | 100% | 87% | 100% | 93% | 57% | 86% | 84% | 89% | 74% | 84% | 37% | 65% | 73% | 79% | 57% | 56% |
| COc1cccc(-n2ncc3c(N/N=C/c4ccncc4)ncnc32)c1 [GW784752X] | 84% | 100% | 100% | 70% | 100% | 100% | 94% | 100% | 100% | 86% | 100% | 98% | 94% | 100% | 93% | 63% | 83% | 77% | 57% | 75% |
| COc1cc(N2CCN(C(C)C)CC2)ccc1Nc1nc(Nc2ccc(F)cc2C(=O)NC[C@@H](O)CO)c2cc[nH]c2n1 [GSK1392956A] | 100% | 52% | 100% | 33% | 100% | 47% | 27% | 78% | 5.7% | 100% | 67% | 72% | 55% | 86% | 94% | 64% | 100% | 91% | 99% | 100% |
